Wnt bcat act: Wnt/beta-catenin pathway activation; Wnt/beta-catenin reporter cell assay, activator, plate reader; activation, % at 9.35 µM; actives 1.2% (n = 300,000); AID 743398; in the data active = activation above about 30%, passing the limit was not always enough; inconclusive = no clear call, values can overlap the other calls;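 also: 0% = neutral control wells and 100% = positive control wells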
PfHsp90 yeast 2: inhibits growth of yeast expressing Plasmodium falciparum Hsp90 | S. cerevisiae expressing PfHsp90, BacTiter-Glo ATP, 48 h; yeast lacking PDR1 and PDR3 efflux regulators | inhibition, % at 9.4 µM | actives 0.32% (n = 310,000);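 active = every replicate shows inhibition above about 80%, whatever the replicate mean, limit read from the data; inconclusive = mean inhibition reaches the set limit but some replicate falls short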;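 also: 0% = DMSO neutral controls and 100% = 20 µM radicicol positive controls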
NSD2 HMT inh: NSD2 (human) methyltransferase inhibition. O96028. NSD2 peptide methylation, AlphaScreen, 120 min. inhibition, % at 12.5 µM. actives 0.54% (n = 310,000). AID 743445; in the data active = inhibition above about 50%
TRPM1 prom inh: reduces MITF-dependent TRPM1 promoter luciferase signal | SK-MEL-5 TRPM1 promoter luciferase, 24 h | inhibition, % at 12.5 µM | actives 0.83% (n = 330,000);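 active = mean inhibition across replicates of 60% or more, whatever share of single replicates reaches that level; inconclusive = some that reach 60%, reason not given; inactive = mean inhibition across replicates below 60%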
MITF act: activators of MITF-driven TRPM1 promoter activity in SK-MEL-5 cells. AID 588334. SK-MEL-5 TRPM1-promoter luciferase, 24 h; % of positive control, neutral wells = 0. actives 0.75% (n = 300,000). activation, % at 12.5 µM;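 active = mean activation of at least 80% with every replicate also reaching 80%; inconclusive = mean reaches 80% but some replicate falls short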;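 also: 0% = neutral control wells and 100% = parthenolide positive control wells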
Glyco luc inh: N-linked glycosylation inhibition. D54 ERlucT glycosylation luciferase reporter, 24 h; percent of 100 nM tunicamycin response. reporter increase, % at 12.5 µM. actives 0.23% (n = 360,000);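 active = mean luciferase reporter signal, scaled so untreated is 0 and the glycosylation-blocking control 100, at or above a set limit in every replicate; inconclusive = mean reaches the limit but not every replicate does; inactive = mean below the limit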;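 also: luciferase carries N-glycosylation sites so blocking glycosylation raises the light; 0% = median of neutral control wells and 100% = median of 100 nM tunicamycin wells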
* hit, by the source's call. An excerpt weighted towards active compounds, which were near 2.9% of everything screened.

What do the screens show for `COc1ccc(Cc2nc3ccc(C(=O)NCc4cc(C)no4)cc3o2)cc1`?
Wnt bcat act: 7; PfHsp90 yeast 2: 8; NSD2 HMT inh: -2; TRPM1 prom inh: -85; MITF act: 91*; Glyco luc inh: 0

What do the screens show for `CCC(=O)Nc1c(-c2ccc3ccccc3c2)nc2ccccn12`?
Wnt bcat act: 9; PfHsp90 yeast 2: 12; NSD2 HMT inh: -1; TRPM1 prom inh: -13; MITF act: 15; Glyco luc inh: -2

What do the screens show for `CSc1ccccc1NC(=O)CN(C)C(=O)COc1cccc2cccnc12`?
Wnt bcat act: 0; PfHsp90 yeast 2: -15; TRPM1 prom inh: 18; MITF act: -20; Glyco luc inh: 1

What do the screens show for `COc1cc(NC(=O)c2cc3nc(C)cc(C)n3n2)c(OC)cc1Cl`?
NSD2 HMT inh: -1; TRPM1 prom inh: -105; MITF act: 100*; Glyco luc inh: 0

How did O=C(Nc1ccncc1)c1ccc(-c2ccccc2)cc1 do in these assays?
Wnt bcat act: 4; PfHsp90 yeast 2: -15; NSD2 HMT inh: -6; TRPM1 prom inh: -40; MITF act: 42; Glyco luc inh: -2

What do the screens show for `CC(C)NC(=O)c1cc2c(=O)n3ccccc3nc2s1`?
Wnt bcat act: 4; PfHsp90 yeast 2: -17; NSD2 HMT inh: 1; TRPM1 prom inh: 9; MITF act: -11; Glyco luc inh: 1

Results for COc1cc(OC)cc(C(=O)Nc2ccc(-n3cnnn3)c(C)c2)c1 ?
Wnt bcat act: -1; NSD2 HMT inh: -1; TRPM1 prom inh: -95; MITF act: 108*; Glyco luc inh: 1

What do the screens show for `CCN(CC)S(=O)(=O)c1cccc(NC(=O)CN2C(=O)NC3(CCC(C)CC3)C2=O)c1` (stereo unspecified)?
Wnt bcat act: -2; PfHsp90 yeast 2: -27; NSD2 HMT inh: -2; TRPM1 prom inh: -18; MITF act: 20; Glyco luc inh: 32*

Results for O=c1nc(/C=C/c2ccc(O)c(O)c2)oc2ccccc12 ?
PfHsp90 yeast 2: 7; TRPM1 prom inh: -71; MITF act: 82*; Glyco luc inh: -2

How did O=C(Nc1cccc([N+](=O)[O-])c1)C1CC(=O)N(C2CCCCC2)C1 (stereo unspecified) do in these assays?
Wnt bcat act: -3; PfHsp90 yeast 2: 7; NSD2 HMT inh: 1; TRPM1 prom inh: 0; MITF act: 0; Glyco luc inh: 0

Results for COC(=O)C1=C(C)N(Cc2ccccc2C(F)(F)F)C(=NCc2cc(OC)c(OC)c(OC)c2)NC1c1cccc(C(F)(F)F)c1 (stereo unspecified) ?
Wnt bcat act: -4

How did O=C(Nc1ccc2c(c1)OCO2)c1noc2c1CCCCC2 do in these assays?
PfHsp90 yeast 2: -30; NSD2 HMT inh: 1; TRPM1 prom inh: -2; MITF act: 3; Glyco luc inh: -11

Results for CCOC(=O)C1(C)CCN1C(=O)c1ccc(OC)c(OC)c1 (stereo unspecified) ?
Wnt bcat act: 0; NSD2 HMT inh: -2; Glyco luc inh: 3

Results for COc1ccc2[nH]cc(C(=O)CNc3nc(C)cs3)c2c1 ?
Wnt bcat act: 42*; PfHsp90 yeast 2: 7; NSD2 HMT inh: -4; TRPM1 prom inh: -13; Glyco luc inh: 1

Results for COc1cccc(CNC(=O)CCC2CCCN(C(=O)CCn3cncn3)C2)c1 (stereo unspecified) ?
Wnt bcat act: 0; NSD2 HMT inh: -2; TRPM1 prom inh: -2; MITF act: 1; Glyco luc inh: 1

How did Cn1nc(C(F)(F)F)c(/C=N/OC(=O)c2ccccc2Cl)c1SCc1ccccc1Cl do in these assays?
PfHsp90 yeast 2: 2; NSD2 HMT inh: 1; TRPM1 prom inh: -10; Glyco luc inh: 58*

How did CCOc1ccc2nc(N3CCOCC3)nc(C)c2c1 do in these assays?
PfHsp90 yeast 2: -5; NSD2 HMT inh: -9; TRPM1 prom inh: -95; MITF act: 99*; Glyco luc inh: -4

How did CCOC(=O)c1ccc(-c2ccc(CO)o2)cc1 do in these assays?
Wnt bcat act: 45*; NSD2 HMT inh: -2; TRPM1 prom inh: -56; Glyco luc inh: -4

How did CC1(C)CC(=O)C=C(Nc2ccccc2NC(=O)c2cc(Cl)ccc2F)C1 do in these assays?
NSD2 HMT inh: -2

What do the screens show for `S=C(Nc1ccc(Cl)cc1)Nc1cccc2cnccc12`?
Wnt bcat act: 20; PfHsp90 yeast 2: -31; NSD2 HMT inh: 13; TRPM1 prom inh: 9; MITF act: -6; Glyco luc inh: 7

From PubChem
